Rows were chosen to be rich in hits. Some 6% of all compounds tested hit in one or more screens of this group.
D1 agonist: human D1 receptor agonism | P21728 | HEK293 T-REx D1 cells, calcium flux, agonist mode | activation, % at 2 µM | hit rate 1% among 360,000 | AID 504660; in the data active = activation above about 30%
Target sequence (P21728 whole entry, looked up): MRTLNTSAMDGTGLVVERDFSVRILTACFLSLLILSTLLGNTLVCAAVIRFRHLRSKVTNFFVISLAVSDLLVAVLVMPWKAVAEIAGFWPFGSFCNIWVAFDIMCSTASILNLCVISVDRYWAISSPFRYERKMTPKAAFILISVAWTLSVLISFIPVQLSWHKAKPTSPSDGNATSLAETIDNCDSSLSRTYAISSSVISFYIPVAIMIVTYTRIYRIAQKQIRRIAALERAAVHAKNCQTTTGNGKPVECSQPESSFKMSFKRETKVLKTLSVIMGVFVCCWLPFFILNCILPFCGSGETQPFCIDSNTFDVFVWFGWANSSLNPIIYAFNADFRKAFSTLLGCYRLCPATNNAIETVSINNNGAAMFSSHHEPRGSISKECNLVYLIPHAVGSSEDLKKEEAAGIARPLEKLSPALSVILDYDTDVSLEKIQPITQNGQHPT
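Agonism was scored from calcium flux recorded over 180 s (1 read/s) after pintool compound addition, following a 10-cycle baseline. Cells were inducible force-coupled HEK293 TREx D1, plated overnight at 30 C and loaded with no-wash calcium dye.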
D3 ag: activates the human D3 dopamine receptor; P35462; D3R DiscoveRx beta-arrestin cells, luminescence, 90 min; max activation, %; hit rate 0.58% among 410,000; in the data active = max activation above about 30%
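Cells at 1500/well, incubated overnight, then treated with pinned compounds (dopamine as control) for 90 min at 37 degrees C. DiscoveRx reagent added for 30 - 60 minutes at room temperature; luminescence read.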
D1 potentiator: potentiators of human D1 dopamine receptor. P21728. HEK293 TREx D1 cells, calcium flux, dopamine EC20 potentiation. potentiation, % at 10 µM. hit rate 0.036% among 360,000; in the data active = potentiation above about 30%
DRD3 antagonist: D3 dopamine receptor (human) antagonism; P35462; D3R cells, DiscoveRx beta-arrestin luminescence, antagonist mode; active compounds read low; max response, negative = inhibition, %; hit rate 2.5% among 360,000; in the data active = max response below about -50%; inconclusive = no clear call, values can overlap the other calls
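Cells plated overnight at 1500 cells/well, then exposed to library compounds with dopamine controls for 90 minutes at 37 degrees C. DiscoveRx reagent added for 30–60 minutes at room temperature; luminescence read, quantitative HTS format.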
D1 antagonist: antagonists of human D1 dopamine receptor; hit rate 3.2% among 360,000; activity change, negative = inhibition, % at 10 µM; AID 504652; HEK293 TREx D1 cells, calcium flux, dopamine EC80; active compounds read low; P21728; in the data active = activity change below about -30%
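HEK293 T-REx cells expressing inducible, force-coupled D1 receptor; no-wash Ca dye, 30–90 min RT. Cmpd → 180 s read at 1 Hz → EC80 DA → 180 s read.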
Each line names hits and unclear results; the compound was inactive in the other large screens; ! = repeats disagree.

CCc1c(C)nc(N2CCOCC2)[nH]c1=O	none
Cc1cccc(C(=O)OCC(=O)NCc2cccs2)c1	none
Cc1ccc(C(=O)NC2CC3CCC(C2)N3Cc2ccco2)cc1 (centres undefined)	D1 antagonist -70
CCOc1cc(/C=N/NC(=O)C(=O)NCc2cccnc2)ccc1O	D1 antagonist -35
O=C(Cn1cnc2ccccc2c1=O)Nc1cccc(-c2nnc3n2CCCCC3)c1	DRD3 antagonist -51
CCOC(=O)[C@H]1[C@H]2COc3ccc(OC)cc3[C@@H]2N2C(=O)CN(CCc3c[nH]c4ccccc34)C(=O)[C@@]12C	D3 ag 58.0 (no result: D1 antagonist)
Cc1ccc(S(=O)(=O)N(Cc2cccc(C(F)(F)F)c2)C(=O)N2CCN(C)CC2)cc1	none
CN(CC(=O)NCCc1ccccc1)S(=O)(=O)c1ccc(Br)s1	DRD3 antagonist -77.9
Nc1ncnc2c1ncn2[C@@H]1O[C@H](CNC(=O)[C@@H](N)Cc2ccccc2)[C@@H](O)[C@H]1O	none (no result: D1 agonist, D1 potentiator, D1 antagonist)
O=C(C1=C(c2ccccc2)C(=O)c2ccccc2C1=O)c1ccccc1	DRD3 antagonist -95
COc1ccc(C(=O)/C=C/c2ccc(O)cc2)c2c1CC(O)C(C)(C)O2 (centres undefined)	none (no result: D1 agonist, D1 potentiator, D1 antagonist)
O=C(NC(CSCc1ccccc1)C(=O)N/N=C/c1ccc(O)cc1O)c1ccc([N+](=O)[O-])cc1 (centres undefined)	D3 ag 50
Cc1cc(C(=O)NC2CCCCC2C)c2ccccc2n1 (centres undefined)	none
O=C(NCc1ccncc1)c1nc(-c2cccs2)no1	none
CCNC(=O)C1CCCN(Cc2ccc(C(=O)OCC)cc2)CC1 (centres undefined)	none (no result: D1 agonist, D1 potentiator, D1 antagonist)
COc1ccc(N2CCN(C(=O)CCS(=O)(=O)c3cc4c(cc3Cl)NC(=O)CO4)CC2)cc1	D1 antagonist -64 (no result: DRD3 antagonist)
O=C(NC1CCN(Cc2ccccc2)CC1)c1ccc(CS(=O)c2ccccc2Cl)o1 (centres undefined)	DRD3 antagonist -117 (no result: D1 agonist, D1 potentiator, D1 antagonist)
Cc1ccc(C(=O)NCCc2ccc(Cl)cc2)cc1-n1c(C)nc2cccnc21	none (no result: DRD3 antagonist)
CCCNC(=O)C1(C)CCCN(Cc2csc3ccccc23)C1 (centres undefined)	DRD3 antagonist -53 (no result: D1 agonist, D1 potentiator, D1 antagonist)
CC(=O)Oc1ccc2c(c1)C(=O)c1ccccc1CO2	DRD3 antagonist inconclusive
Cc1ccccc1-c1ccnc2[nH]n(-c3ccccc3)c(=O)c12	D1 antagonist -37!
COc1ccccc1-c1cc(C(=O)NC2CCCC2)no1	D1 antagonist -32
COC(=O)c1ccc(-n2nnc(-c3nc(-c4ccc5c(c4)OCO5)no3)c2C)cc1	none (no result: DRD3 antagonist)
O=C(NC1CCCC1)c1ccc2c(c1)N(Cc1ccccc1F)C(=O)c1ccccc1S2	none (no result: DRD3 antagonist)
CCN(CC)CCn1c(SCC(=O)Nc2ccc3c(c2)CCC3)nc2ccccc2c1=O	D1 antagonist -32
CCc1cccc(NC(=O)c2c(N3CCCC3=O)c3cc(C)ccc3n2C)c1	none (no result: DRD3 antagonist)
Cc1ccc(S(=O)(=O)n2nc(-c3ccccc3)nc2NCc2ccc(Cl)cc2)cc1	D1 antagonist -57 (no result: DRD3 antagonist)
COc1ccc(CCNC(=O)c2cc3cc(Cl)ccc3nc2N)cc1OC	D3 ag 51 (no result: D1 agonist, D1 potentiator, D1 antagonist)
Nc1nc(Nc2cc(F)cc(F)c2)nc(NC2CCCC2)n1	none (no result: D3 ag, DRD3 antagonist)
O=C(c1ccc2c(c1)N(Cc1ccc(Cl)cc1)C(=O)c1ccccc1S2(=O)=O)N1CCc2ccccc21	none (no result: DRD3 antagonist)
CCCCC(=O)Nc1ccc(C(=O)NNC(=O)CCc2ccccc2)cc1	none
Cc1cc(C)c2[nH]c(=O)c(CN(Cc3cccs3)C(=S)NCC3CCCO3)cc2c1 (centres undefined)	D1 antagonist -31
CN(C)c1ccc2c3c(cccc13)C(=O)N(c1ccccc1)C2=O	none (no result: D3 ag, DRD3 antagonist)
COc1ccc2c(c1)CCCN2C(N)=Nc1ccc(Cl)cc1	D1 agonist 48.6, D1 antagonist -44.1
COc1ccc(C(=O)n2nc(-c3ccccc3)nc2N)cc1OC	D1 antagonist -34
COc1cc(-c2ccno2)ccc1S(=O)(=O)N1CCN(c2ccc(F)cc2)CC1	none (no result: DRD3 antagonist)
NC(=O)c1nsc(C(=O)N(c2ccc(Cl)cc2)C(C(=O)NCC2CCCO2)c2cccs2)c1N (centres undefined)	D1 antagonist -33.5
O=C(NC1CC1)C1=C[C@@H](c2coc3ccccc3c2=O)C[C@@H](OCc2ccc(CO)cc2)O1	D1 agonist 34.5
CC(=O)c1cccc(NC(=O)NC2CCCCCCC2)c1	none
O=C(O)c1ccc(Sc2nnc(-c3cccc(Br)c3)o2)c([N+](=O)[O-])c1	DRD3 antagonist -66
COc1cc(NC(=O)c2c(F)c(F)c(OC)c(F)c2F)ccc1NC(=O)c1cccs1	D1 antagonist -46
COc1ccc(CNc2nc3ccccc3n2C(C)C)cc1	none
Cc1ccc(NCc2cccn2-c2nnc(N3CCC(C(=O)NCCc4ccc(Cl)cc4)CC3)s2)cc1	none (no result: DRD3 antagonist)
O=C(COc1ccc(Cl)cc1)OCC(=O)N1CCCCCC1	D1 antagonist -34
CC(C)CCOc1ccc(Cn2c(=O)oc3ccccc32)cc1	none (no result: DRD3 antagonist)
O=C(NC1CCCCC1)c1cccc2c1C(=O)c1ccc(N3CCC(Cc4ccccc4)CC3)cc1S2(=O)=O	none (no result: D1 agonist, D1 potentiator, D1 antagonist)
CC(C)c1ccc(C(=O)Nc2ccc(-c3nc4ccccc4s3)c(Cl)c2)cc1	none (no result: DRD3 antagonist)
COc1cccc(NC(=O)N2CCC(n3nnc4ccccc43)CC2)c1	D1 antagonist -47
CCCCN(Cc1ccccc1)C1CCN(Cc2ccccc2)CC1	DRD3 antagonist -76.2
Cc1ccc(S(=O)(=O)NCC(=O)NCC(=O)OCc2c(F)cccc2Cl)cc1	D1 antagonist -62
CCOc1ccccc1Oc1ncnc2c1oc1ccccc12	none (no result: DRD3 antagonist)
Cc1cc(Cl)cc(Cl)c1OCCCCN(C)C	none
COC(=O)c1cccc(Nc2c(-c3ccc(O)c(OC)c3)nc3nc[nH]n23)c1	none (no result: DRD3 antagonist)
Cc1cc(O)ccc1C1(c2ccc(O)cc2C)OC(=O)c2ccccc21	none
CCOC(=O)c1c(NC(=O)CSc2nnc(N)s2)sc(C)c1-c1ccc(C)cc1	D3 ag 43
O=C1NC(=O)/C(=C/c2ccc(-c3cc(C(=O)O)ccc3Cl)o2)S1	D1 antagonist -45.1
